PubChem BioAssay AID1347172 (National Center for Advancing Translational Sciences (NCATS), 2019)
Records with an inconclusive call do not appear. Unmarked numbers belong to inactive results. Activity calls are given as the source filed them. The call rests on the fitted dose curve; in most records, active means well fitted inhibition curve with a large enough effect; inconclusive means small, poorly fitted or top-dose-only effect; inactive means flat fitted curve, though single readings scatter.

Test: Secondary qRT-PCR qHTS assay for selected Zika virus inhibitors
Settings: Vero cells ZIKV infection, NS5 RNA qRT-PCR, 24 h; series mostly up to 32.6 µM; activity change, negative = inhibition: at the top concentration
Summary of the method: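 Viral load was measured as NS5 RNA by TaqMan qRT-PCR and expressed relative to vehicle. This followed ZIKV infection (MOI 1, 3 h adsorption, then wash) of compound-treated Vero cells and 21 h further culture at 37C.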

Going from `O=S(=O)(O)c1ccc2cc(N=Nc3cc(S(=O)(=O)O)c4cccnc4c3O)ccc2c1` to `Cc1ccc2nc(NS(=O)(=O)c3ccc(Cl)cc3)c(Nc3ccc(C(=O)O)cc3)nc2c1`, the “activity change, negative = inhibition” value falls from 4.54% to -7.87%.

First: O=C1NC(=O)/C(=C/c2cccc(C(F)(F)F)c2)S1
Second: O=C(N/N=C/c1ccc(O)c(O)c1)c1cc2ccccc2cc1O
The “activity change, negative = inhibition” value of the first is higher: -8.11% for the first, -17.4% for the second.

Compared with `CCOc1c2c(c(OCC)c3ccccc13)C(=O)N(c1ccc(CC(=O)NS(=O)(=O)c3ccccc3)cc1)C2`, `CC1=C(C(=O)OCc2ccccc2)C(c2ccc(-c3ccccc3)cc2)NC(=O)N1CCCCCC(=O)O` (configuration not stated) is lower in “activity change, negative = inhibition” value: 10.7% for the first, -14% for the second.

First: O=C(O)c1cccc(-c2ccc(-c3cn(C(=O)N4CCCCC4Cc4ccccc4)nn3)cc2)c1 (configuration not stated)
Second: CC(C)(O)c1ccccc1CC[C@@H](SCC1(CC(=O)O)CC1)c1cccc(/C=C/c2ccc3ccc(Cl)cc3n2)c1
The “activity change, negative = inhibition” value of the first is lower: -2.59% for the first, 2.54% for the second.

First: O=C(O)Cn1nnc(-c2cc(N3CCC(Oc4cc(F)ccc4Br)CC3)no2)n1
Second: N#Cc1ccc(N2N=C3c4ccc(C(=O)O)cc4CC[C@@H]3[C@@H]2C2CCCC2)cc1Cl
The “activity change, negative = inhibition” value of the first is higher: -7.81% for the first, -22.2% for the second.

First: CN(C)[C@@H]1C(=O)C(C(N)=O)=C(O)[C@@]2(O)C(=O)C3=C(O)c4c(O)cccc4C[C@H]3C[C@@H]12
Second: Cc1ccn(-c2ccc(-c3ncco3)cc2)c(=O)c1-c1ccc2nc(N)ncc2c1
The “activity change, negative = inhibition” value of the first is higher: 9.04% for the first, -6.39% for the second.

For `CN(Cc1ccc(C(=O)O)cc1)c1ccc(OCc2c(-c3c(Cl)cccc3Cl)noc2C2CC2)nc1C(F)(F)F`, the Potency was 14.1 µM (active).
In the case of `CC(C)=CCc1c2c(c3occ(-c4ccc(O)c(O)c4)c(=O)c3c1O)C=CC(C)(C)O2`, the Potency was 4.47 µM (active).
For `CC(C)c1cc(C(C)C)c(CC(=O)NS(=O)(=O)Oc2c(C(C)C)cccc2C(C)C)c(C(C)C)c1`, the Potency was 10 µM (active).
In the case of `CC(C)(C)Sc1c(CC(C)(C)C(=O)O)n(Cc2ccc(Cl)cc2)c2ccc(OCc3ccc4ccccc4n3)cc12`, the Potency was 25.1 µM (active).

For `CC(=O)O[C@@H]1C[C@]2(C)[C@@]3(CCC4[C@@]5(C)CC[C@H](O[C@@H]6O[C@H](C(=O)O)[C@@H](O)[C@H](O[C@@H]7O[C@H](CO)[C@H](O)[C@H](O)[C@H]7O[C@@H]7O[C@@H](C)[C@H](O)[C@@H](O)[C@H]7O[C@@H]7OC[C@](O)(CO)[C@H]7O)[C@H]6O[C@@H]6O[C@H](CO)[C@H](O)[C@H](O)[C@H]6O)C(C)(C)C5CC[C@]42C)O[C@@H](O)[C@]12C3CC(C)(C)[C@@H](OC(=O)/C=C/c1ccc(O)c(O)c1)[C@@H]2OC(=O)/C=C/c1ccccc1` (some centres not stated), the activity change, negative = inhibition was -6.06% [at 6.77 µM].
